Screening results deposited in PubChem BioAssay by National Center for Advancing Translational Sciences (NCATS).
ALOX12 inh: Primary qHTS assay for inhibitors of human arachidonate 12S-lipoxygenase (ALOX12): Round 2 | purified 12hLO, xylenol orange hydroperoxide absorbance | Potency, µM (titrated, usually from 108 µM), most hits filed as inhibitors | hit rate 1.1% among 580,000 | AID 1671190, 2021
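Purified human 12hLO at 150 nM in 25 mM Hepes, 0.01% Triton X-100, pH 7.0, preincubated 15 min at room temperature with compound. Reaction started with 40 uM arachidonic acid, 30 min at room temperature. Hydroperoxide measured by Fe-xylenol orange, 573/405 nm absorbance ratio.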
Sfp PPTase inh: qHTS Assay for Inhibitors of Bacillus subtilis Sfp phosphopantetheinyl transferase (PPTase); 4'-phosphopantetheinyl transferase ffp (Bacillus subtilis), Q9F4F7; Biochemical Sfp PPTase activity, qHTS; Potency, µM, most hits filed as inhibitors; hit rate 3.5% among 310,000;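 further: the enzyme is Sfp with the accession as filed and its product quenches rhodamine fluorescence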
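Fluorescence-quenching assay with 15 nM Sfp, 5 uM rhodamine-CoA and 12.5 uM BHQ-2-labelled ybbR peptide in pH 7.6 Hepes/MgCl2 buffer. Enzyme was pre-incubated with compound for 15 min at room temperature. Rate was taken from the 30-min fluorescence change (525/598 nm).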
G9a inh: qHTS Assay for Inhibitors of Histone Lysine Methyltransferase G9a; Histone-lysine N-methyltransferase EHMT2 (Homo sapiens), Q96KQ7; G9a H3K9 monomethylation, AlphaScreen, 2 h; Potency, µM (titrated, usually from 102 µM), most hits filed as inhibitors; hit rate 8.8% among 350,000; AID 504332, 2011; further: nearly all actives have a fitted effect of over 75% in size
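Step 1: enzyme (final 20 nM) with compound, 15 min RT. Step 2: substrate peptide 500 nM and SAM 20 uM, 2 h RT. Step 3: anti-H3K9me1 antibody and AlphaScreen beads, 10 min, then plate read.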
VDR inhibitor: Inhibitors of the vitamin D receptor (VDR): qHTS; hit rate 0.93% among 400,000; VDR-SRC2-3 peptide fluorescence polarization, 2 h; Vitamin D3 receptor (Homo sapiens), P11473; AID 504847, 2011; Potency, µM, actives largely listed as inhibitors
Target sequence (P11473 whole entry, looked up): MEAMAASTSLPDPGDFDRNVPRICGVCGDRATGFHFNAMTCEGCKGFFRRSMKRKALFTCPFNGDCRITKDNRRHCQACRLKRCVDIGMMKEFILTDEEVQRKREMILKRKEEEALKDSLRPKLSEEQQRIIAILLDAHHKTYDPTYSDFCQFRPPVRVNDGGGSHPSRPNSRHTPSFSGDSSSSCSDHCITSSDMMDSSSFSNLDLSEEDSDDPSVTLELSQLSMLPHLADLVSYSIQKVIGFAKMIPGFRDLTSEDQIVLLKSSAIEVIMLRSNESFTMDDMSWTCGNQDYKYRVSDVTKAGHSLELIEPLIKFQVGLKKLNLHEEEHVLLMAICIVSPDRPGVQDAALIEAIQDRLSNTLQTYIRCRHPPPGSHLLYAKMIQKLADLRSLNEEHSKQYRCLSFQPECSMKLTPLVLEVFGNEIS
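Measured by FP: displacement of SRC2-3 coactivator peptide from VDR by library compounds, following a two-hour ambient incubation.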
GRP78 ERSR act: qHTS for Inducers of the Endoplasmic Reticulum Stress Response (ERSR) in Human Glioma: qHTS. U87-MG GRP78 promoter luciferase reporter, 16 h. Potency, µM, most hits filed as activators. hit rate 0.02% among 420,000. AID 602332, 2012; further: series mostly up to about 76 µM; nearly all actives have a fitted effect of over 35% in size
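Stably transfected U87-MG human glioma cells carrying a GRP78-based luminescent sensor were seeded at 1000 cells/well, pin-dosed with compounds and incubated 16 h. Luciferase reagent was then added, and end-point luminescence was read after 10 min at room temperature.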
Of the large screens only hits and unclear results are named; the others gave an inactive call; ! = not confirmed by another sample. This is one part of a sample in which hits are shown more often than they occur. The call rests on the fitted dose curve; in most records, active means well fitted curve in the direction sought with a large enough effect; inconclusive means small, poorly fitted or top-dose-only effect, or another doubt; inactive means no such curve, though single readings can be large; an effect the other way counts as inactive or inconclusive.

CC1=NN(c2ccc(C)cc2C)C(=O)C1C(c1ccccc1O)C1C(=O)N(c2ccc(C)cc2C)N=C1C (configuration not stated)	VDR inhibitor inconclusive
Cc1onc(-c2c(F)cccc2Cl)c1C(=O)Nc1cccc(S(=O)(=O)NCc2ccco2)c1	G9a inh 56µM
Fc1ccc(CN2CCSCC2)cc1Br	ALOX12 inh inconclusive, G9a inh 8.9µM
O=C(COc1ccc(Cl)cc1)Nc1nnc(S(=O)(=O)N2CCCCCC2)s1	G9a inh 3.2µM!
COc1ccccc1CN1CCCCCC1	ALOX12 inh inconclusive, G9a inh 40µM
Cc1cc2cc(NC(=O)c3cccc(C)c3C)ccc2[nH]1	none (no result: Sfp PPTase inh, G9a inh, VDR inhibitor, GRP78 ERSR act)
CCOC(=O)CSc1nc2ccc(N)cc2s1	G9a inh 32µM
O=C(CSc1c2c(nc3ccccc13)CCCC2)NCc1ccco1	G9a inh inconclusive
O=C(O)CC1(CC(=O)N2CCN(C(=O)CC3(CC(=O)O)CCCCC3)CC2)CCCCC1	none (no result: Sfp PPTase inh, G9a inh, VDR inhibitor, GRP78 ERSR act)
CCc1nc(N2CCN(C(=O)c3ccco3)CC2)c2c3c(sc2n1)CCCC3	ALOX12 inh inconclusive, G9a inh 45µM
Cc1ccccc1Nc1scc(-c2ccc(Cl)cc2)[n+]1-c1ccccc1C	G9a inh 20µM
O=C(NCCN1CCCCCC1)C1CCC(CNS(=O)(=O)c2cccc3cccnc23)CC1 (configuration not stated)	G9a inh 45µM
COCCNC(=O)[C@@H]1Cc2cn(Cc3cccnc3)c3cccc(c23)[C@H](CC(C)C)N1	none (no result: Sfp PPTase inh, G9a inh, VDR inhibitor, GRP78 ERSR act)
CCC(=O)c1ccccc1OCCCN1CCC(Cc2ccccc2)CC1	ALOX12 inh 6.3µM, Sfp PPTase inh inconclusive, G9a inh 40µM
CCOc1ccc(-c2nnc(SCC(=O)NC(C)(C)C)nc2-c2ccc(OCC)c(OC)c2)cc1OC	G9a inh 50µM
Cc1ccccc1OCCCC(=O)Nc1ccc2c(c1)OCO2	ALOX12 inh inconclusive, G9a inh 20µM
O=C1C(=Cc2ccco2)C(=O)c2ccccc21	G9a inh 13µM
O=C(COc1ncnc2ccc(Br)cc12)N1CCOCC1	G9a inh 1.1µM
Cc1ccc2cc(C(=O)O)[nH]c2c1	none (no result: Sfp PPTase inh, G9a inh, VDR inhibitor, GRP78 ERSR act)
COc1ccc(C(=O)N2CCc3c(sc4ncnc(N)c34)C2)cc1OC	none (no result: Sfp PPTase inh, G9a inh, VDR inhibitor, GRP78 ERSR act)
CCN(C(=O)C1CCCCC1)c1nnc(-c2cccnc2)s1	ALOX12 inh inconclusive, G9a inh 50µM
FC(F)(F)c1cnc(NNC(=S)Nc2ccccc2Cl)c(Cl)c1	ALOX12 inh inconclusive, G9a inh 40µM, VDR inhibitor inconclusive
CCn1c(NC(=O)CCc2nc(-c3ccc(OC)c(OC)c3)no2)nc2ccccc21	none (no result: Sfp PPTase inh, G9a inh, VDR inhibitor, GRP78 ERSR act)
CC(C)(C)C(=O)/C(C#N)=C/c1ccccc1OCc1ccc(Cl)cc1	none (no result: Sfp PPTase inh, G9a inh, VDR inhibitor, GRP78 ERSR act)
COc1cccc(NC(=O)Cn2c(N3CCc4ccccc4C3)nc(C)cc2=O)c1	ALOX12 inh 28µM (no result: Sfp PPTase inh, G9a inh, VDR inhibitor, GRP78 ERSR act)
O=C(Nc1ccc2ncccc2c1)c1ccccc1Cl	ALOX12 inh 45µM, G9a inh 10µM
O=S(=O)(c1cccs1)N1CCN(c2ccc(F)cc2)CC1	none
COc1cccc(OC)c1OCCCCCCN1CCN(C)CC1	none
O=C(/C=C/c1cccc2ccccc12)c1ccncc1	ALOX12 inh inconclusive, Sfp PPTase inh 25µM, G9a inh inconclusive, VDR inhibitor 14µM
CC(C)c1nnc2sc(-c3ccc4c(c3)OCO4)nn12	none (no result: Sfp PPTase inh, G9a inh, VDR inhibitor, GRP78 ERSR act)
O=C(CN1CCCC1)Nc1nc(-c2ccc3c(c2)CCN3C(=O)c2ccccc2F)cs1	G9a inh inconclusive (no result: ALOX12 inh)
O=C(CSc1nc2ccccc2c(=O)n1-c1ncn[nH]1)Nc1cccc(F)c1	none (no result: Sfp PPTase inh, G9a inh, VDR inhibitor, GRP78 ERSR act)
CNC(=S)NNC(=O)C1CCCCC1	none (no result: Sfp PPTase inh, G9a inh, VDR inhibitor, GRP78 ERSR act)
N#Cc1ccccc1OCCCN1CCC(Cc2ccccc2)CC1	ALOX12 inh inconclusive, G9a inh 32µM
CCCC(C)(NC(=O)OCc1ccccc1)C(=O)O (configuration not stated)	none (no result: Sfp PPTase inh, G9a inh, VDR inhibitor, GRP78 ERSR act)
